PubChem BioAssay (EPA / NIEHS)
Active and inactive are the calls of the source. Rule for the calls: active = hit-call score of the fitted dose curve at least 0.9, where 1 is the maximum; inactive = score below 0.9.

Assay: ATG_TAL_CIS: Attagene CIS-FACTORIAL HepG2 Assay for human TAL Basal Promoter (AID 2282966)
Conditions: HepG2 Attagene cis-factorial TAL promoter reporter; actives raise or lower the signal
Protocol: ATG_CIS is a cell-based, multiplexed-readout assay that uses HepG2, a human liver cell line, with measurements taken at 24 hours after chemical dosing in a 24-well plate.ATG_TAL_CIS is one of 52 assay component(s) measured or calculated from the ATG_CIS assay. It is designed to make measurements of mRNA induction, a form of inducible reporter, as detected with fluorescence intensity signals by Reverse transcription polymerase chain reaction (RT-PCR) and Capillary electrophoresis technology.Data from the assay component ATG_TAL_CIS was analyzed into 1 assay endpoint. This assay endpoint, ATG_TAL_CIS, was analyzed with bidirectional fitting relative to DMSO as the negative control and baseline of activity. Using a type of inducible reporter, measures of mRNA for gain or loss-of-signal activity can be used to understand the background control at the transcription factor-level as they relate to the gene . Furthermore, this assay endpoint can be referred to as a secondary readout, because this assay has produced multiple assay endpoints where this one serves a background control function. To generalize the intended target to other relatable targets, this assay endpoint is annotated to the background measurement intended target family, where the subfamily is internal marker.
Human liver HepG2 cells are transiently transfected with multiple reporter transcription units (MRTUs) in 6-well plates using FuGene 6 reagent (Roche; 3 ml FuGene/1 mg DNA). The MRTU constructs are regulated by a cis-regulating element (promoter). […] A major difference between the CIS and TRANS system is that in CIS activities of endogenous TFs are measured, whereas the TRANS assay evaluates changes in activities of exogenous, chimeric NR-Gal4 proteins. […] At the end of 24 hour incubation, total RNA was isolated using TriZol reagent (Invitrogen). The isolated RNA is then reverse-transcribed using oligo(dT) primer and Mo-MLV reverse transcriptase (Invitrogen) with DNAse I (Ambion) treatment for 30 min. The one-tenth of the produced cDNA was amplified by PCR using Taq DNA polymerase (Invitrogen) and two reporter sequence-specific primers. The PCR products were fluorescently labeled by primer extension with 6-arboxyfluorescein (6-FAM) 5'-labeled reporter sequence-specific primer (2 min at 95 C, 20 s at 68 C and 10 min at 72 C) and these products were digested with 5U of HpaI (New England Biolabs) for 2h at 37 C. The fragments were purified using Qiaquick PCR columns (Qiagen), analyzed on an ABI 3130xL genetic analyzer (Applied Biosystems) with peak positions identified by using a set of X-rhodamine (ROX)-labeled MapMarker1000 molecular weight standards (BioVentures). The raw capillary electrophoresis data was processed using Attagraph software (Attagene).

outcome, inactive:
CC1(C)O[C@@H]2[C@@H](CO[C@@]3(COS(N)(=O)=O)OC(C)(C)O[C@@H]23)O1
COc1ccc(COC(C)=O)cc1
CCCCCCCC(=O)OCCCCCC
CCCC(=O)OCCc1ccccc1
NCCNc1cccc2ccccc12
CCCCC(CC)COC(=O)c1ccc(O)cc1 (stereo not given)
CS(=O)(=O)c1ccc(Cl)cc1
O=C(Nc1ccc2c(c1)Cc1ccccc1-2)C(F)(F)F
CC(C)=CCCC(C)CC(=O)O (stereo not given)
C=CCN(CC=C)CC=C
CC(Oc1cc(Cl)ccc1Cl)C(=O)O (stereo not given)
Cc1ccc(C)o1
CCCCCCOCCOCCO
Cc1c(OCC(F)(F)F)ccnc1CS(=O)c1nc2ccccc2[nH]1 (stereo not given)
Cc1ccc(-c2ccccc2)cc1
CC(=O)OCCCc1ccccc1
O=c1c(O)c(-c2ccc(O)cc2)oc2cc(O)cc(O)c12
CC(C)(N=C=O)c1cccc(C(C)(C)N=C=O)c1
CCN(CCC#N)c1ccc(N=Nc2ccc([N+](=O)[O-])cc2)cc1
CC(C)Nc1nc(N)nc(Cl)n1
Nc1ccc2cc(S(=O)(=O)O)cc(O)c2c1N=Nc1ccccc1C(F)(F)F
O=C(Nc1ccc([N+](=O)[O-])cc1)Nc1ccc([N+](=O)[O-])cc1 (tested in a mixture with another compound)
O=Cc1ccccc1S(=O)(=O)O
CCOc1ccccc1O
O=CCc1ccccc1
Nc1c(Cl)cc(Cl)cc1[N+](=O)[O-]
Nc1ccc(N)c2c1C(=O)c1ccccc1C2=O
COC(=O)c1ccc(C)cc1C1=NC(C)(C(C)C)C(=O)N1 (stereo not given) (tested in a mixture with another compound)
C=C(C)C(=O)OCC(CC)(COC(=O)C(=C)C)COC(=O)C(=C)C
CCCCCCCCCCCC(=O)OC[C@@H](O)[C@H]1OC[C@H](O)[C@H]1O
COc1ccc(OC)c(N=Nc2c(O)ccc3ccccc23)c1
OCc1cccc(Oc2ccccc2)c1
COc1ccc(CCN2CCC(Nc3nc4ccccc4n3Cc3ccc(F)cc3)CC2)cc1
CC(=O)O[C@H]1C[C@@H]2CC[C@@]1(C)C2(C)C
Cc1c(Cl)cccc1[N+](=O)[O-]
CCN(CC)C(=O)N(CC)CC
Oc1ccc2cc(SSc3ccc4cc(O)ccc4c3)ccc2c1
C=CCCC(=O)/C=C/C1C(C)=CCCC1(C)C (stereo not given)
BrCc1cccc(Oc2ccccc2)c1
CCCC(O)C(O)CO (stereo not given)
